Reference: the supplement of paper PMC6555819

Key:
Assay in all cases: PBM binding z-score (relative to random genomic background probes); higher = stronger binding; sequences stand for … in GC…GCGATTGACAGCGTAGAATGAAGG
[1] = test system: PPARg:RXRa DBDmut IVT, anti-RXR (DBD mutation: RXRa K156A/R161A, NR concentration 270 nM, RXRa partner concentration 90 nM)
Procedure, shortened: (§1)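 Ligand-free nuclear receptor dimers were bound for 1 h to custom Agilent 4×180K protein-binding microarrays. Detection used antibodies against each partner (one per run). Binding z-scores rest on regression-normalized fluorescence, with random background probes as the reference.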

[2] = test system: PPARg:RXRa IVT, anti-PPARg (NR concentration 270 nM, RXRa partner concentration 90 nM)
Procedure, shortened: as §1

[3] = test system: PPARg DBDmut:RXRa IVT, anti-PPARg (DBD mutation: PPARg1 K132A/R137A, NR concentration 270 nM, RXRa partner concentration 90 nM)
Procedure, shortened: as §1

[4] = test system: PPARg DBDmut IVT, anti-PPARg (DBD mutation: PPARg1 K132A/R137A, NR concentration 270 nM)
Procedure, shortened: as §1

[5] = test system: PPARg homodimer (NR concentration 180 nM)
Procedure, shortened: as §1

[6] = test system: PXR:RXRa (NR concentration 270 nM, RXRa partner concentration 90 nM)
Procedure, shortened: as §1

[7] = test system: PXR homodimer (NR concentration 270 nM)
Procedure, shortened: as §1

[8] = test system: RARa:RXR (NR concentration 270 nM, RXRa partner concentration 90 nM)
Procedure, shortened: as §1

[9] = test system: RARa homodimer (NR concentration 270 nM)
Procedure, shortened: as §1

[10] = test system: RARb:RXRa (NR concentration 270 nM, RXRa partner concentration 90 nM)
Procedure, shortened: as §1

[11] = test system: RARb homodimer (NR concentration 270 nM)
Procedure, shortened: as §1

[12] = test system: RARg:RXRa (NR concentration 270 nM, RXRa partner concentration 90 nM)
Procedure, shortened: as §1

[13] = test system: RARg homodimer (NR concentration 270 nM)
Procedure, shortened: as §1

[14] = test system: RXRa DBDmut IVT, anti-RXR (DBD mutation: RXRa K156A/R161A, NR concentration 90 nM)
Procedure, shortened: as §1

[15] = test system: RXRa homodimer (NR concentration 180 nM)
Procedure, shortened: as §1

[16] = test system: THRa:RXRa (NR concentration 90 nM, RXRa partner concentration 90 nM)
Procedure, shortened: as §1

[17] = test system: THRa homodimer (NR concentration 90 nM)
Procedure, shortened: as §1

[18] = test system: VDR homodimer (NR concentration 270 nM)
Procedure, shortened: as §1

Sequence	PBM binding z-score [1]	PBM binding z-score [2]	PBM binding z-score [3]	PBM binding z-score [4]	PBM binding z-score [5]	PBM binding z-score [6]	PBM binding z-score [7]	PBM binding z-score [8]	PBM binding z-score [9]	PBM binding z-score [10]	PBM binding z-score [11]	PBM binding z-score [12]	PBM binding z-score [13]	PBM binding z-score [14]	PBM binding z-score [15]	PBM binding z-score [16]	PBM binding z-score [17]	PBM binding z-score [18]
TGACAAAGTTCAAAGGTAACGTAAGTATCCACAC	-0.278	2.4	1.51	0.842	2.31	5.44	2.44	6.2	1.36	5.01	3.83	6.01	5.91	4.38	6.68	3.36	-0.0359	4.23
TAGCCTAGTTCATTGGGCCAGTATAGTACGCATC	1.48	1.68	-0.38	-0.291	-0.325	0.756	0.651	-0.0581	-0.777	1.17	0.671	0.573	1.01	2.8	0.243	0.192	-0.374	2.72
AGCTCTAGGTAAAGATAGTTCAGTGAATGCAAAT	2.67	1.19	0.745	0.441	0.456	0.84	0.602	0.3	1.11	0.525	1.34	0.3	0.62	-0.0733	0.094	0.782	0.107	0.592
CGAACTAGGTCATTGACAGAACAGTGAATAGTAA	7.82	8.32	1.7	2.64	1.37	1.39	-0.216	1.99	0.356	3.56	2.34	3.64	4.15	2.74	2.46	2.47	0.922	1.15
CCGACTGGGACAAGGTTACCATAACGCACAGCCA	2.14	2.07	-0.366	-0.958	0.825	0.206	-0.361	0.82	0.13	0.882	0.97	0.731	0.756	-0.018	1.19	1.61	1.08	-0.0253
GCGACTGGGGCATCAGCAGGTTACCACAACTTAA	3.58	3.42	-0.499	-0.426	0.249	0.125	-0.569	0.565	-0.456	0.902	1.08	0.941	0.32	-0.0403	0.38	0.805	-0.203	-0.222
ACTTACGGGTGAACGAGGTTATAGCACGCGTATA	2.06	2.61	0.498	1.4	0.965	1.75	0.287	2.01	0.821	1.19	1.2	1.47	0.987	0.294	2.06	2.39	0.511	1.01
CCGGACAGGTGAAAGGTAACTCAGTCTGGTACGC	1.68	2.68	-0.561	-0.876	0.751	0.988	0.241	1.91	-0.413	1.46	0.991	1.57	0.863	-0.0224	1.89	0.766	0.12	0.0749
CATTACGGGTCAAGGTTATAGCACGGGTGGTACG	3.5	4.53	0.969	1.08	2.26	3.72	0.701	4.69	1.58	4.43	3.78	5.08	5.37	1.61	6.03	3.51	1.29	2.04
ATCTCTAGGTAACCAAGTTCAGTGCATGCCGAAC	3.99	3.29	0.293	0.732	0.815	2.2	2.24	1.03	0.856	1.37	1.69	0.735	0.952	1.12	0.814	1.62	0.968	3.1
TCGAGCAGGTTAGTCGGGGCATTCAGCCAACATA	0.239	0.431	-0.862	-0.407	-0.0263	0.125	-0.131	0.109	-0.676	0.557	0.497	-0.142	-0.25	-0.118	-0.199	1.21	-0.236	0.432
AGTCAAAGTTCAGGACGAGGTAACGAAAAGCACG	0.0438	2.03	0.538	0.477	1.63	2.75	1.22	2.71	0.551	4.3	2.94	4.74	4.62	2.71	3.34	3.75	1.77	2.11
GCTAGCAGGCCATTTGGGTAACTCAATGACGGGC	1.07	0.155	-0.238	-1.22	-0.806	-0.696	-0.721	-0.454	-1.37	-0.258	-0.555	-0.388	-0.283	-0.499	-0.0687	-0.0773	-0.78	-0.461
CTCGAAAGGTCGTGCTCAGGTGAGTAAACCAAAC	0.815	1.96	0.213	0.0254	1.55	3.34	0.175	4.18	0.14	3.98	2.84	5.23	4.05	1.99	4.99	4.08	0.933	0.941
CCTAGTTGGGCAAGGTCACACACGCTATAGGTAC	0.83	2.2	0.202	0.558	2.56	3.9	1.13	4.04	1.63	3.91	3.9	4.2	3.87	1.51	4.41	3.79	3.23	2.77
ACTTACGGGTCAACGAGGTTATGGCACGCGTATA	3.48	4.51	1.34	0.297	3.2	5.1	2.74	5.52	0.8	4.32	3.9	5.75	5.68	2.65	6.57	4.04	1.32	3.94

Sequence	PBM binding z-score [1]	PBM binding z-score [2]	PBM binding z-score [3]	PBM binding z-score [4]	PBM binding z-score [5]	PBM binding z-score [6]	PBM binding z-score [7]	PBM binding z-score [8]	PBM binding z-score [9]	PBM binding z-score [10]	PBM binding z-score [11]	PBM binding z-score [12]	PBM binding z-score [13]	PBM binding z-score [14]	PBM binding z-score [15]	PBM binding z-score [16]	PBM binding z-score [17]	PBM binding z-score [18]
GCTGCTAGGGCAGGTTGGTCAGCTAACGGGTACG	0.814	0.109	-1.41	-2.26	-0.535	-0.732	-0.597	-0.985	-1.07	1.16	0.705	-0.148	0.544	-0.241	-0.467	-0.443	-0.665	-0.232
CCTCGGAGGACAACAGGAGGTCTGAGCTGCCAGA	-0.107	-0.71	-1.05	-1.49	-0.258	-0.738	-0.871	-0.635	-0.516	0.983	0.507	0.123	0.881	-0.213	-0.493	0.56	-0.246	-0.289
CCTCGGAGGACAACAGGAGGTCAGTGCTGCCAGA	-0.0147	0.469	-1.04	-1.78	0.702	1.78	0.131	2.05	0.116	2.92	3.56	3.16	3.22	0.309	1.28	2.64	0.965	1.21
CGTACAAGGTCAATGCTAGGTCAGTGAAAGCATT	4.05	4.92	0.909	0.378	5.84	5.07	2.03	6.46	2.18	5.33	5.18	7.9	7.1	3.82	6.04	4.45	3.05	3.22
GCTAGTTGTTCAGTAAAAGGTCACACACCGGTCG	0.391	1.95	0.53	0.109	3.86	4.88	1.13	5.29	2.41	3.91	5.07	4.7	4.28	0.628	5.06	3.39	1.77	1.84
GCAGACAGGTGAAACCCAGGTAACTCAGGGTGGC	0.362	0.476	-0.384	-0.363	-0.871	-0.19	-0.863	0.261	-1.14	0.645	0.254	0.543	0.3	-0.915	0.749	2.18	0.116	-0.563
CCTAGCACGCCAATCTGGGTCACTCAAGGCTTGA	3.75	4.76	-0.107	-0.39	0.751	0.751	-0.246	1.13	0.0845	1.06	1.94	0.768	0.494	0.349	0.974	2.61	0.789	0.435
CCTACTGGGCCATCAGGTCATTGGTATCAACGTT	4.05	5.2	-1.01	-0.269	1.09	1.67	0.395	2.04	-0.0401	2.25	2.99	1.93	1.66	0.149	0.958	3.33	3.05	1.64
CGAGCTAGGTCATCCAGGACAGTGAATACATTGA	3.44	3.06	0.0496	-0.51	1.51	1.88	0.935	2.15	0.298	3.85	3.01	3.93	4.72	1.97	2.89	3.48	1.79	1.91
AGAATGAGGTTATACGTAGATCAGGCAAGAAAGT	3.76	2.33	1.04	0.362	0.366	1.01	0.159	1.51	0.831	1.29	0.646	1.78	1.11	1.62	2.14	2.26	0.402	0.719
TCATATAGGTAATACAGGCGAAAGTCGGCATCTA	3.6	2.22	1.28	0.916	0.655	0.46	0.00877	0.48	0.962	0.247	-0.403	0.375	0.171	1.23	0.623	-0.0703	-0.232	-0.187
GCTAGCAGGCCATTTGGGTCACTCAGTGACGGGC	1.94	2.44	-0.601	-0.52	-0.213	0.3	-0.321	0.684	-0.725	1.44	1.63	0.822	1.04	0.0208	0.754	1.9	0.383	0.166
GGAACGAGGACATTCGAGTTGATAGCATGGCGAT	0.421	0.192	-0.159	-0.578	-0.204	0.468	0.409	0.177	-0.136	0.344	-0.261	0.285	0.773	2.25	0.11	2.2	0.823	1.65
CCTACTGGGCCAAGGGCATTGATCAGTCAAAGCA	2.73	3.65	-0.869	-1.53	0.181	-0.452	-0.173	-0.637	-1.18	0.896	0.581	0.0127	0.289	-1.17	-0.4	0.178	-0.634	-0.245
GATACAGGGTCAAGGCGAGAGTACGCGTATTGAT	2.65	3.72	2.63	0.177	3.25	3.76	0.46	4.83	1.14	4.37	3.23	5.39	4.87	2.77	5.61	3.32	1.11	2.48
